The results in this text go back to PubChem BioAssay (NCI).

Compounds without any hit were thinned out: in the full panel of roughly 83,000, 20% have a hit.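 A percent growth of 40 corresponds to 60% growth inhibition; 0 means no net growth; -100 means all cells died. Active threshold: below 10.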 A number with no mark means an inactive call. Calls of active or inactive are those of the source.

Holding throughout (assay): NCI-60 one-dose screen, 48 h (100 = growth as untreated, 0 = no growth, -100 = all killed)
One test concerns RPMI-8226 leukemia. The note with it: 10 µM unless noted.
The test system of the next test is OVCAR-8 ovarian. The conditions noted are these: 10 µM unless noted.
Another test has as its system OVCAR-5 ovarian. The note with it: 10 µM unless noted.
The test system of a further test is OVCAR-4 ovarian. The conditions noted are these: 10 µM unless noted.
A further test has as its system SK-OV-3 ovarian. The conditions noted are these: 10 µM unless noted.
A further test has as its system IGROV1 ovarian. The note with it: 10 µM unless noted.
Another test has as its system OVCAR-3 ovarian. The note with it: 10 µM unless noted.
For the next test, the system named is HS 578T breast. The note with it: 10 µM.
Another test relates to NCI/ADR-RES ovarian. The note with it: 10 µM unless noted.
The subject of a further test is T-47D breast. The conditions noted are these: 10 µM unless noted.
The subject of a further test is BT-549 breast. The note with it: 10 µM unless noted.
The next test has as its system MDA-MB-435 melanoma. The note with it: 10 µM unless noted.
For a further test, the system named is SW-620 colon. The note with it: 10 µM unless noted.
A further test deals with MCF7 breast. The note with it: 10 µM unless noted.
A further test deals with HCT-116 colon. The conditions noted are these: 10 µM unless noted.
The next test relates to HCC-2998 colon. The note with it: 10 µM unless noted.
A further test concerns KM12 colon. The conditions noted are these: 10 µM unless noted.

In the case of `O=C(Nc1cccc(Cl)c1)Nc1cc(C(F)(F)F)ccc1Cl`, the growth was -14% (active) with RPMI-8226 leukemia; 15.2% with OVCAR-8 ovarian; 44.2% with OVCAR-5 ovarian; 11.6% in the test with OVCAR-4 ovarian; 9.3% (active) with SK-OV-3 ovarian; 14.3% with IGROV1 ovarian. In addition, the growth was 18.9% with OVCAR-3 ovarian; 55.9% in the test with HS 578T breast; 2.25% (active) in the test with NCI/ADR-RES ovarian; 5.15% (active) with T-47D breast; 25.8% with BT-549 breast; 8.14% (active) in the test on MDA-MB-435 melanoma. The growth in the test with SW-620 colon is -16.1% (active); with MCF7 breast, 16.1%; in the test on HCT-116 colon, -13.3% (active); with HCC-2998 colon, 13.2%; in the test on KM12 colon it was -45.1% (active).

For `O=C1C=CC(=O)N1c1cccc(N2C(=O)C=CC2=O)c1`, the growth is 91.7% with RPMI-8226 leukemia; 106% in the test with OVCAR-8 ovarian; 102% with OVCAR-5 ovarian; 98.1% in the test with OVCAR-4 ovarian; 111% with SK-OV-3 ovarian; 111% in the test with IGROV1 ovarian. The growth with OVCAR-3 ovarian was 66.4%; with HS 578T breast, 114%; in the test on NCI/ADR-RES ovarian, 110%; in the test with T-47D breast, -13.6% (active); in the test on BT-549 breast, 113%; in the test on MDA-MB-435 melanoma, 103%. The growth was 4.72% (active) in the test on SW-620 colon, 65.9% in the test with MCF7 breast, 24.7% in the test with HCT-116 colon and 122% in the test with KM12 colon.

Turning to `O=Cc1ccc2nc(C(Cl)(Cl)Cl)ccc2c1`, the growth with RPMI-8226 leukemia was 93.7%; in the test on OVCAR-8 ovarian, 107%; in the test with OVCAR-5 ovarian it was 108%; with OVCAR-4 ovarian, 110%; in the test on SK-OV-3 ovarian, 90.5%; in the test on IGROV1 ovarian it was 93.1%. The growth in the test on OVCAR-3 ovarian is 103%; in the test on HS 578T breast, 102%; in the test with NCI/ADR-RES ovarian, 105%; in the test with T-47D breast, 97.6%; in the test with BT-549 breast, 95.9%; in the test on MDA-MB-435 melanoma it was 99.6%. In addition, the growth with SW-620 colon was 98.3%; in the test with MCF7 breast, 82.5%; in the test on HCT-116 colon it was 96.7%; in the test with HCC-2998 colon it was 109%; in the test on KM12 colon, 100%.

Regarding `CCCCCCCCCCCCCCCCCC1=NC(C)(C)CN1C(C)(C)CO`, the growth in the test on RPMI-8226 leukemia is -35.3% (active); in the test with OVCAR-8 ovarian, -80.4% (active); with OVCAR-5 ovarian, 37.9%; in the test on OVCAR-4 ovarian, 3.31% (active); in the test with SK-OV-3 ovarian, -40% (active); with IGROV1 ovarian it was -83.8% (active). The growth with OVCAR-3 ovarian was -1.05% (active); with HS 578T breast it was 15.3%; in the test with NCI/ADR-RES ovarian, -7.97% (active); in the test on T-47D breast it was -19.5% (active); with BT-549 breast, 64.7%; with MDA-MB-435 melanoma, -68.7% (active). The growth with SW-620 colon is -100% (active); in the test on MCF7 breast it was -81% (active); in the test with HCT-116 colon, -100% (active); with KM12 colon, -100% (active).

Regarding `CC1=C(C(=O)Nc2ccc(F)cc2)C(c2ccc(Cl)cc2)C2=C(CC(C)(C)CC2=O)N1` (stereo not given), the growth was 70% in the test with RPMI-8226 leukemia; 89.1% in the test on OVCAR-8 ovarian; 93.5% in the test with OVCAR-5 ovarian; 77.6% with OVCAR-4 ovarian; 101% in the test on SK-OV-3 ovarian; 89.6% in the test on IGROV1 ovarian. In addition, the growth in the test with OVCAR-3 ovarian was 89.9%; in the test with HS 578T breast it was 80.4%; in the test on NCI/ADR-RES ovarian it was 87.9%; in the test on T-47D breast it was 82.6%; with BT-549 breast, 99.9%; in the test on MDA-MB-435 melanoma, 91.6%. Further, the growth with SW-620 colon is 94.6%; in the test with MCF7 breast, 80.1%; in the test on HCT-116 colon, 86.9%; with HCC-2998 colon, 99.6%; in the test on KM12 colon, 92.6%.

Take `Nc1cccc(S(=O)(=O)c2cccc(N)c2)c1`: the growth in the test on RPMI-8226 leukemia was 110%; with OVCAR-8 ovarian, 113%; in the test with OVCAR-5 ovarian it was 99.7%; in the test with OVCAR-4 ovarian it was 102%; with SK-OV-3 ovarian it was 120%; in the test on IGROV1 ovarian, 114%. The growth with OVCAR-3 ovarian is 113%; with HS 578T breast, 118%; with NCI/ADR-RES ovarian, 115%; in the test with T-47D breast, 104%; in the test on BT-549 breast it was 111%; with MDA-MB-435 melanoma, 111%. Further, the growth in the test with SW-620 colon was 115%; in the test on MCF7 breast it was 105%; in the test on HCT-116 colon, 112%; with HCC-2998 colon it was 126%; in the test on KM12 colon, 129%.

Consider `COc1ccc(OC)c(Nc2nc(-c3c(C)nc4sccn34)cs2)c1`, for which the growth in the test on RPMI-8226 leukemia was 41.9%; with OVCAR-8 ovarian, 74.5%; in the test on OVCAR-5 ovarian, 97.9%; with OVCAR-4 ovarian, 78%; with SK-OV-3 ovarian it was 103%; in the test with IGROV1 ovarian, 90.8%. Further, the growth is 94.7% with OVCAR-3 ovarian; 73.1% in the test with HS 578T breast; 77.8% in the test with NCI/ADR-RES ovarian; 26.3% in the test on T-47D breast; 84.8% in the test with BT-549 breast; 66.1% in the test on MDA-MB-435 melanoma. The growth is 84.2% with SW-620 colon; 39.1% in the test on MCF7 breast; 84.6% with HCT-116 colon; 91.3% in the test with HCC-2998 colon; 69.2% in the test with KM12 colon.

Turning to `CC1(C)CC[C@]2(C(=O)N3CCNCC3)CC[C@]3(C)C(=CC[C@@H]4[C@@]5(C)CCC(=O)C(C)(C)[C@@H]5CC[C@]43C)[C@@H]2C1`, the growth in the test with RPMI-8226 leukemia is 104%; with OVCAR-8 ovarian it was 95.9%; in the test on OVCAR-5 ovarian it was 109%; in the test with OVCAR-4 ovarian, 103%; with SK-OV-3 ovarian it was 109%; in the test on IGROV1 ovarian it was 113%. Besides, the growth is 118% in the test on OVCAR-3 ovarian; 104% in the test on HS 578T breast; 103% in the test on NCI/ADR-RES ovarian; 102% with T-47D breast; 106% with BT-549 breast; 105% in the test on MDA-MB-435 melanoma. Besides, the growth in the test with SW-620 colon was 106%; in the test with MCF7 breast it was 98.6%; with HCT-116 colon, 101%; with HCC-2998 colon it was 106%; with KM12 colon it was 111%.

For `Oc1ccc(CCCCCCc2ccc(O)cc2)cc1`, the growth with RPMI-8226 leukemia was 64.7%; in the test on OVCAR-8 ovarian, 44.1%; in the test on OVCAR-5 ovarian, 86.1%; with OVCAR-4 ovarian, 50%; in the test on SK-OV-3 ovarian, 71.5%; in the test with IGROV1 ovarian it was 60.4%. In addition, the growth in the test with OVCAR-3 ovarian was 83.1%; with HS 578T breast it was 103%; in the test on NCI/ADR-RES ovarian, 33.3%; in the test with T-47D breast, 65%; with BT-549 breast, 50.3%; with MDA-MB-435 melanoma it was 71.4%. Moreover, the growth with SW-620 colon is 58.1%; with MCF7 breast, 35.9%; in the test on HCT-116 colon, 66.8%; with KM12 colon, 59%.
